# From ChEMBL document CHEMBL3988442, “University of Dundee, Small-Polar-MMV Screening Library” (2021)
# Among all 53,000 compounds or so, about 900 (1.7%) showed an effect of 50% or more. The full list was thinned out, with strong results kept by preference.
# Test system: Mycobacterium tuberculosis
# Assay: Cornell - Phenotypic assay to identify agents that inhibit growth of Mycobacterium tuberculosis
# Format: functional
# Parameters: scale not given: direction of the effect not stated beside the values
# Conditions: 10 mM as filed; unlikely as a test dose
row,Compound,Percent Effect
1,Br.Cc1ccc(C(=O)CN(C2=NCCCCC2)c2ccccc2)cc1,29.09%
2,COCC(=O)N1CCN(S(=O)(=O)c2cccs2)[C@H]2CS(=O)(=O)C[C@H]21,5.268%
3,CC1CCN(S(=O)(=O)NC(C)Cc2ccco2)CC1 (stereo not given),45%
4,CN1CCN(Cc2cn3c(n2)CN(Cc2ccncc2)CC3)CC1,-19.75%
5,Cc1cc(C)n2ncc(CN3C[C@@H](O)[C@H](Oc4ccccc4)C3)c2n1,0.3545%
6,CS(=O)(=O)N1CCCC1C(=O)Nc1cnc2n1CCCC2 (stereo not given),9.053%
7,Cc1csc(CN2C[C@@H]3COC[C@]3(C(=O)NCc3ccco3)C2)n1,99.79%
8,CCOCC(=O)Nc1cc(-c2cccc(F)c2F)n[nH]1,57.77%
9,COCC1N(C(=O)Nc2ccccc2)[C@H]2CC[C@]1(O)CC2 (stereo not given in full),-35.59%
10,CC(C)c1ccc(S(=O)(=O)N2CSCC2C(=O)NCC(F)(F)F)cc1 (stereo not given),11.48%
11,COC(=O)CNC(=O)C1CCN(S(C)(=O)=O)CC1,-1.242%
12,COc1cccc(S(=O)(=O)NC(=O)CCC2CCCC2)c1,12.89%
13,CCCN(CC1CC1)C(=O)Cn1ccccc1=O,23.77%
14,Cc1noc(C)c1CNC(=O)Nc1ccc(N2CCSCC2)cc1,104.5%
15,CC1CCCCN1C(=O)COc1nc(Cc2ccc(F)cc2)no1 (stereo not given),-36.23%
16,CN(C)C(=O)CN1C(=O)CCC12CCN(Cc1ccc(F)cc1)CC2.O=C(O)C(F)(F)F,13.62%
17,c1cnn(CCNCc2csc(-c3ccsc3)n2)c1,-2.857%
18,COCCNC(=O)[C@H]1C[C@@H]2CCN(c3ccncn3)C[C@H]2O1.O=C(O)C(F)(F)F,26.18%
19,CCN1CCCC1CNC(=O)Cc1c(C)n[nH]c1-c1ccc(OC)cc1 (stereo not given),17.71%
20,O=C(NCC(Cc1cccc(F)c1)N1CCCC1=O)c1ccc(=O)[nH]n1 (stereo not given),14.14%
21,Cc1cc(CN2CCN(S(=O)(=O)c3c(C)c(Cl)cc(C)c3Cl)CC2)on1,15.46%
22,COc1ccc(CNC(=O)CNc2cc3c(cc2Cl)OCCO3)cc1,-25.81%
23,NCc1cnn(-c2ccccc2C(=O)NCc2ccccc2Cl)c1,-1.327%
24,CCOc1ccc(NC(=O)c2[nH]c(C)cc2C)cc1CO,102.6%
25,Cc1oc(-c2ccsc2)nc1CC(=O)NCC(C)(C)CN(C)C,3.653%
26,COc1ncc(C(=O)NCc2ccc(Br)cc2)cn1,25.41%
27,CNc1ncc(CN(C)c2nccc(CCC(F)(F)F)n2)cn1,50.32%
28,Fc1cccc(N2CCCC3(CN(Cc4cccnc4)CCO3)C2)c1.O=C(O)C(F)(F)F.O=C(O)C(F)(F)F.O=C(O)C(F)(F)F (stereo not given),54.92%
29,COCC(=O)N1CCCC(c2nc(N(C)C)ncc2-c2ccccc2)C1 (stereo not given),21.17%
30,COCCn1ccc2c(C(=O)NC(C)C)cccc21,10.53%
